CBFb RUNX1 block – qHTS Assay for Compounds Blocking the Interaction Between CBF-beta and RUNX1 for the Treatment of Acute Myeloid Leukemia | 230,000 tested, under 10 active | Runt-related transcription factor 1 (Homo sapiens) + Core-binding factor subunit beta … | AID 1477, 2009 | Potency, µM (doses to about 59.8 µM), without a hit: at the highest dose activity, negative = inhibition, usual class: inhibitors | AlphaScreen CBFb-His/RUNX1-biotin binding, biochemical; note: % of control where 0% means no effect
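His-tagged CBF-beta and biotinylated RUNX1 (30 nM each) were premixed 20 min at room temperature, exposed to compound for 15 min, then given nickel-chelate and streptavidin AlphaScreen beads (50 ng each). After 90 min, AlphaScreen signal was read.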
TSG101-PTAP inh – qHTS Assay for Iinhibitors of HIV-1 Budding by Blocking the Interaction of PTAP/TSG101; Tumor susceptibility gene 101 protein (Homo sapiens), Q99816; Fluorescence polarization, FITC-PTAP peptide / Tsg101 binding; Potency, µM (highest dose often 115 µM), for inactives: at the top dose activity change, negative = inhibition, actives largely listed as inhibitors; 340,000 tested, under 10 active; active = well fitted inhibition curve with a large enough effect in the main read-out, with a control signal flat, not every such curve was filed as active; inconclusive = small, poorly fitted or top-dose-only effect, or effect the other way, or a change in a side signal; inactive = no such curve, though single readings can be large or run the other way; note: potency is the fitted concentration of half-maximal effect; % of control where 0% means no effect
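Fluorescence polarization binding of Tsg101 binding domain (10 uM final) to FITC-labeled PTAP peptide (50 nM final) in HEPES pH 7.5 buffer with NaCl, Tween 20, EDTA, TCEP. Compounds added before peptide; binding 20 min at RT.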
Vif-APOBEC3F blk – qHTS for Inhibitors of Vif-A3F Interactions: qHTS | 390,000 compounds, 0.2% hits | HeLa A3F-eYFP + Vif (tagged APOBEC3F with the HIV-1 protein that degrades it), YFP fluorescence increase | Potency, µM (doses to about 46.1 µM), without a hit: at the highest dose activity, negative = active | AID 602313, 2012; note: potency is the fitted concentration of half-maximal effect; % of control where 0% means no effect; nearly all actives have a fitted effect of over 65% in size
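HeLa cells stably expressing Vif plus C-terminally eYFP-tagged A3F were seeded, incubated overnight at 37 deg C, dosed with compound, incubated overnight again at 37 deg C. Yellow fluorescence (Ex 488/Em 500-530) reported blocked Vif-mediated A3F-eYFP degradation.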
Vif-APOBEC3G blk – qHTS for Inhibitors of Vif-A3G Interactions: qHTS | Potency, µM (titrated, usually from 46.1 µM), for inactives: top-dose activity, negative = active, hits mostly inhibitors | 410,000 compounds, 0.076% hits | HeLa A3G-eYFP + Vif (tagged APOBEC3G with the HIV-1 protein that degrades it), YFP fluorescence, overnight | DNA dC->dU-editing enzyme APOBEC-3G (Homo sapiens), Q9HC16; note: potency is the fitted concentration of half-maximal effect; % is set by controls: 0 for no effect and ±100 for the full control effect; nearly all actives have a fitted effect of over 60% in size
Target sequence (Q9HC16 whole entry, looked up): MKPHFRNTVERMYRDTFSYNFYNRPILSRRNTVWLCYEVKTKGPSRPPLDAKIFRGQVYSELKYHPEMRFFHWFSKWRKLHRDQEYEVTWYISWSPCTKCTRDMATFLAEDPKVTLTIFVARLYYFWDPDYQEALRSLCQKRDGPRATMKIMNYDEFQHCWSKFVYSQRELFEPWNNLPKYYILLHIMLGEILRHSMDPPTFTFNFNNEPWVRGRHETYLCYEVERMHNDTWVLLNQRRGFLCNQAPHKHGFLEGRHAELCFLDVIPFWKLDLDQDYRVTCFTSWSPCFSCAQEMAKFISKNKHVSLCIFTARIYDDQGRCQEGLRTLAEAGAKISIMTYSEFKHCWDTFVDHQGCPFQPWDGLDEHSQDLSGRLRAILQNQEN
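Read-out is eYFP fluorescence (Ex 488/Em 500-530) from Vif-expressing HeLa A3G-eYFP cells; more signal means A3G escaped Vif-mediated degradation. Cells plated overnight, compound pinned in, incubated overnight at 37 deg C.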
MBNL1 CUG block – qHTS Assay for Inhibitors of MBNL1-poly(CUG) RNA binding; TR-FRET MBNL1-His/biotin-(CUG)12 binding, 665/545 ratio; Potency, µM (top dose mostly 57.5 µM), for the others: at the top dose activity change, negative = inhibition, most hits filed as inhibitors; 280,000 compounds, 0.036% hits; AID 2675, 2010; active = well fitted inhibition curve with a large enough effect in the signal ratio, with a control signal flat, not every such curve was filed as active; inconclusive = small, poorly fitted or top-dose-only effect, or effect the other way, or a change in a side signal; inactive = no such curve, though single readings can be large or run the other way; the % refers to the signal ratio; note: potency is the fitted concentration of half-maximal effect; % is set by controls: 0 for no effect and ±100 for the full control effect
Target sequence (Q9NR56 whole entry, looked up): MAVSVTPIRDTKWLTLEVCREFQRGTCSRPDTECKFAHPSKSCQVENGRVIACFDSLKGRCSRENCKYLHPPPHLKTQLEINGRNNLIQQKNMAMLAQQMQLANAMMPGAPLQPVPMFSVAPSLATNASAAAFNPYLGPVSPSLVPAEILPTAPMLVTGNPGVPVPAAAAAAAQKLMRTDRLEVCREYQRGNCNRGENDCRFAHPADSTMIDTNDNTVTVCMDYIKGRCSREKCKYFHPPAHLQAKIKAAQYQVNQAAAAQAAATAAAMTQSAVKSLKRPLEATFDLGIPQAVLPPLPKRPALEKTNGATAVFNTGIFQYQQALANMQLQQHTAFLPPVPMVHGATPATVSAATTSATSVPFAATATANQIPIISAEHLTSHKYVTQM
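Ratiometric TR-FRET (665 over 545 nm, excitation 340 nm) tracks disruption of MBNL1-His/biotin-(CUG)12 complex after 60 min at room temperature, with compounds at 92 nM to 58 uM final.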
Epigenetic reg – Quantitative High-Throughput Screen for Regulators of Epigenetic Control | murine LDR cells, GFP reporter derepression, 30 h | Potency, µM (doses to about 53.9 µM), inactives show at the top dose GFP activation, actives largely listed as activators | 280,000 compounds, 0.2% hits; note: potency is the fitted concentration of half-maximal effect; % of control where 0% means no effect; nearly all actives have a fitted effect of over 60% in size
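Derepression of a silenced CMV-GFP reporter in murine LDR cells is scored by enumerating GFP-positive cells with a laser-scanning microplate cytometer after 30 hours of treatment at 37 C.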
* marks the source's active call; other numbers are inactive results; ? = inconclusive; · = not tested or not shown; [ ] = another dose, or the depositor's remark. A selection: hits, their analogues and other compounds. The true share with any hit is near 0.37%. Unless noted, calls come from the whole dose curve; as a rule, active = well fitted curve in the direction sought with a large enough effect; inconclusive = small, poorly fitted or top-dose-only effect, or another doubt; inactive = no such curve, though single readings can be large; an effect the other way counts as inactive or inconclusive.

SMILES	CBFb RUNX1 block	TSG101-PTAP inh	Vif-APOBEC3F blk	Vif-APOBEC3G blk	MBNL1 CUG block	Epigenetic reg
Cn1cccc1/C=C1\CC(C(C)(C)C)C/C(=C\c2cccn2C)C1=O (stereo not given)	3.7%	?	?	7.94µM*	-5.6%	2.82µM*
N#C/C(=C/c1ccc(N2CCOCC2)o1)c1ccc(Br)cc1	-19.6%	?	·	?	7.8%	3.98µM*
COc1ccc2[nH]cc(C(=O)CN3CCN(C/C=C/c4ccccc4)CC3)c2c1	6.1%	·	·	·	-11.4%	10µM*
C=CCOC(=O)C(C(C)=O)C(NC(=O)OC)c1cccc(C)c1 (stereo not given)	4.8%[13.1 µM]	·	·	·	·	0.0%[10.1 µM]
Cc1ccc(N2C(=O)[C@@H]3[C@H](C2=O)[C@H]2C=C(C(=O)c4ccccc4)C=CN2[C@@H]3C(=O)c2ccc(Cl)cc2)cc1	-1.1%	-0.8%	11.2µM*	-14.7%	26.3%	0.0%
COc1ccccc1N1N=C(c2ccc([N+](=O)[O-])cc2)CC1c1ccccc1 (stereo not given)	·	1.0%	-952.8%	2.51µM*	?	·
N#C/C(=C/c1ccc(N2CCOCC2)o1)C(=O)NC1CCCCC1	-0.2%	?	22.4µM*	11.2µM*	?	0.8%
C1=C/C(=C2/C=Cc3ccccc32)c2ccccc2N1	·	·	·	-8.6%	·	·
N#C/C(=C\c1ccc(N2CCOCC2)cc1)c1ccccc1	-13.7%	-1.5%	1.6%	-3.2%	?	-1.9%
CCN(CC)c1ccc(/C=C/c2sc3ccccc3[n+]2CCCCI)cc1	·	·	·	-10.8%	·	·
Cc1cc(NC(=O)Nc2nnc(N(C)Cc3ccccc3)s2)ccc1Br	·	·	?	12.6µM*	·	-1.0%
O=C(C[n+]1cccc2ccccc21)c1ccc(F)cc1	·	·	·	-4.3%	·	·
O=C(C[n+]1cccc(Br)c1)c1ccc2ccccc2c1	·	·	·	-4.6%	·	·
Cc1cccc(Cn2cnc3c(cnn3C(C)(C)C)c2=O)c1F	·	·	·	0.1%	·	·
CCCCN(CCCC)S(=O)(=O)c1ccc(C(=O)Nc2sc3c(c2C(N)=O)CCN(CC)C3)cc1	·	·	28.2µM*	?	·	?
CCN1/C(=C/c2ccc3ccccc3[n+]2CCCS(=O)(=O)[O-])C=Cc2cc(C)ccc21	·	-2.1%	7.0%	1.7%	?	·
CC(NC(=O)c1cnn2c1NC(=C1CC1)C=C2C(F)F)c1ccncc1 (stereo not given)	·	·	·	-1.1%	·	·
Cc1ccc(NC(=O)CO/N=C/c2ccc(N(C)C)cc2)cc1	-6.3%	15.5%	25.1µM*	?	-0.4%	?
CC(=O)Nc1ccc(NC(=O)C/C(C)=N/NC(N)=S)cc1	-4.8%	-0.7%	7.94µM*	-1.9%	4.2%	-1.4%
N#C/C(=C/c1ccc(N2CCCCC2)o1)C(=O)Nc1ccc(Cl)cc1	14.4%	20.4%	-490.7%	-2.4%	4.9%	0.631µM*
Cc1ccnc(N2C(=O)c3cccc4c([N+](=O)[O-])ccc(c34)C2=O)c1	5.8%	-26.3%	?	4.3%	?	?
Cc1ccc(/C=C/C(=O)Nc2ccc(Cl)cc2Cl)cc1	·	·	7.8%	0.2%	·	-0.7%
Cc1cccc(CNC(=O)c2ccc(Cn3c(=O)c4cccn4c4cccnc43)cc2)c1	·	·	-27.2%	-0.2%	·	17.8µM*
Cc1ccc(NC(=O)c2ccc(NCCc3ccccc3)c([N+](=O)[O-])c2)cc1F	-0.7%	?	0.6%	-4.1%	15.6%	12.6µM*
CC1CC(=O)C2=C(C1)OC(N)=C(C#N)C2c1coc2ccccc2c1=O (stereo not given)	3.8%	-1.2%	11.2µM*	-15.1%	14.6%	0.0%
SMILES	CBFb RUNX1 block	TSG101-PTAP inh	Vif-APOBEC3F blk	Vif-APOBEC3G blk	MBNL1 CUG block	Epigenetic reg
Cc1cccc(C(=O)NCCC(=O)N2CCc3ccccc3C2)c1	·	1.1%	-4.1%	-0.2%	·	·
COc1ccc(N=Cc2c(O)n(-c3ccc(OC)cc3)c(=O)c3ccccc23)cc1	1.0%	0.1%	11.2µM*	-0.6%	0.3%	?
CCn1cc(/C=C/c2cc[n+](C)cc2)c2ccccc21	·	?	-521.3%	2.51µM*	?	·
Cc1coc(NC(=O)CSc2nc(-c3ccncc3)cc(C(F)(F)F)c2C#N)n1	10.2%	-0.9%	11.2µM*	?	13.6%	12.6µM*
CCCCNc1c(-c2ccc(OC)c(Sc3ccc(OC)cc3)c2)nc2cnccn12	·	-1.7%	2.8%	-19.4%	·	·
Oc1ccccc1-c1nc(NCc2cccnc2)c2ccccc2n1	2.5%	-7.3%	?	-1.1%	-3.2%	0.0%
Cc1cccc(C=Nc2ccccc2C(N)=O)c1	5.2%	-7.1%	-14.8%	10µM*	-2.4%	-1.3%
O=C(/C=C/c1cccs1)Nc1nc(-c2ccccc2)cs1	25.0%	3.7%	-5.7%	6.7%	1.3%	0.0%
CC(=O)c1cc(NC(=O)c2ccc(C)cc2)c(=O)oc1/C=C/N(C)C	2.8%	?	12.6µM*	12.6µM*	?	5.5%
COc1ccc2cc(/C=N/NC(=O)c3ccc(CN(c4ccc(C)c(C)c4)S(C)(=O)=O)cc3)c(Cl)nc2c1	1.4%	-0.4%	9.4%	-8.0%	38.9%	22.4µM*
Cc1cccc(C(=O)NC(=S)N2CCc3ccccc3C2)c1	-4.2%	-1.1%	8.91µM*	1.3%	-15.8%[11.5 µM]	-1.4%
C=CCCc1ccc(C#N)c(SCc2c(C(=O)OCC)c3cc(OC(C)=O)c(Br)cc3n2C)n1	1.1%	0.6%	-8.3%	1.1%	-4.9%	12.6µM*
Cc1ccc2nc(/C(C#N)=C\c3cc(O)ccc3[N+](=O)[O-])[nH]c2c1	-6.8%	-0.2%	-14.0%	?	?	-1.2%
Cc1ccc(NS(=O)(=O)c2cc([N+](=O)[O-])ccc2N/N=C/c2sc(N3CCOCC3)nc2-c2ccccc2)c(C)c1	-2.7%	8.6%	-394.7%	?	1.3%	31.6µM*
CCOC(=O)/C=c1\s/c(=C\c2ccc(C#N)cc2)c(=O)n1CC(=O)NCc1ccco1	1.4%	-3.2%	6.5%	0.8%	12.9%	1.0%
CC(=O)N[C@@H](CSC/C=C(\C)CCC=C(C)C)C(=O)O	4.1%	·	·	·	·	6.3%
CCOC(=O)C1(CCOc2ccccc2)CCN(Cc2ccncc2)CC1	0.6%	-0.1%	-1.2%	-1.1%	-6.7%	1.1%
COc1cc(/C=C(\C#N)c2nc3ccc(C)cc3[nH]2)ccc1OCc1ccc(C)cc1	·	·	?	-25.3%	·	5.62µM*
CCOc1ccc2[nH]c3c(=O)n(CCC4=CCCCC4)cnc3c2c1	5.5%	1.0%	-5.1%	-0.7%	·	1.4%
